Source: PubChem BioAssay
TGFb SMAD3 inh – qHTS for Inhibitors of TGF-b; HepG2 CAGA-GFP TGF-b/SMAD3 reporter, GFP fluorescence, 18 h; TGF-beta stimulated, 500 pg/mL final; Potency, µM (highest dose often 46.1 µM), for inactives: at the highest dose activity, negative = inhibition, actives largely listed as inhibitors; hit rate 1.2% among 410,000; note: % is set by controls: 0 for no effect and ±100 for the full control effect; nearly all actives have a fitted effect of over 65% in size
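HEPG2 CAGA-GFP reporter cells (1000/well, DMEM with 1% FBS) received compounds, then recombinant TGF-beta at 500 pg/mL final for 18 hours at 37 degrees C. Per-cell GFP summed per well was normalised to unstimulated and stimulated DMSO controls before curve fitting.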
RORg inh – qHTS for inhibitors of ROR gamma transcriptional activity; Nuclear receptor ROR-gamma (Mus musculus), P51450; Drosophila S2 Gal4-RORgamma UAS-luciferase reporter, 20 h; Potency, µM (highest dose often 53.6 µM), for the others: at the top dose activity change, negative = inhibition, usual class: inhibitors; hit rate 5.4% among 310,000; AID 2551, 2010; note: % is set by controls: 0 for no effect and ±100 for the full control effect; nearly all actives have a fitted effect of over 60% in size
Target sequence (P51450 whole entry, looked up, the tested form may be a part): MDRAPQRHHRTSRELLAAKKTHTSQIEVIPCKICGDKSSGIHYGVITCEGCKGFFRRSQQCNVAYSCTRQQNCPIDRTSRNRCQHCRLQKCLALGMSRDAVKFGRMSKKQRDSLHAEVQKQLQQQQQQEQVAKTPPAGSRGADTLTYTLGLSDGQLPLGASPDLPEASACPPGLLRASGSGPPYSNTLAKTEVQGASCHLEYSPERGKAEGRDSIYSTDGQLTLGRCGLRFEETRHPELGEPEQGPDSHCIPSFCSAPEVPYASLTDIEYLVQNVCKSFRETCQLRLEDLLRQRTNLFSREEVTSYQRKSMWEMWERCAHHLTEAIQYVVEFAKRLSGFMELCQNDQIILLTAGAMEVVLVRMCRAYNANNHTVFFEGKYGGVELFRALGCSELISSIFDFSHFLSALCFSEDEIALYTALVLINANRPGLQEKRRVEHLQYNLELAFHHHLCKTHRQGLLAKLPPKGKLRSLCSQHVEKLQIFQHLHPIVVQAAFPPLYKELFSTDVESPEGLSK
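A Gal4/UAS one-hybrid system in insect cells: metallothionein-promoter Gal4–ROR gamma fusion plus Photinus luciferase reporter. Copper sulfate 700 uM final, 20 hr ambient incubation, luminescent detection after 10 min with reagent.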
ATXN2 expr inh – Primary qHTS for Inhibitors of ATXN expression; Potency, µM (highest dose often 57 µM), without a hit: at the top dose activity change, negative = inhibition, hits mostly inhibitors; hit rate 0.72% among 360,000; AID 1745845, 2022; HEK-293 ATXN2-luciferase reporter, luminescence, 24 h; note: % is set by controls: 0 for no effect and ±100 for the full control effect; nearly all actives have a fitted effect of over 55% in size
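ATXN2-luciferase reporter cells (luciferase flanked by upstream and downstream ATXN2 gene portions) were treated 24 h at 37 °C with compounds at up to 57 uM. SteadyGlo luminescence gave expression; GF-AFC fluorescence gave viability.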
ATXN viability – Viability Counterscreen for Primary qHTS for Inhibitors of ATXN expression | hit rate 0.49% among 400,000 | AID 651635, 2014 | S2 cells (HEK-293 line with an ATXN2-luciferase reporter) viability, CellTiter-Fluor protease fluorescence, 24 h | Potency, µM (doses to about 56.7 µM), actives largely listed as cytotoxic; note: nearly all actives have a fitted effect of over 40% in size
Gal4-VP16 FLuc – VP16 counterscreen qHTS for inhibitors of ROR gamma transcriptional activity. Drosophila S2 Gal4-VP16 UAS-luciferase, luminescence, 20 h. Potency, µM (top dose mostly 53.6 µM), for inactives: top-dose activity, negative = inhibition, actives largely listed as inhibitors. hit rate 3.5% among 310,000. AID 2546, 2010;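 note: Gal4-VP16 expression switched on by copper sulfate through the metallothionein promoter; % is set by controls: 0 for no effect and ±100 for the full control effect; nearly all actives have a fitted effect of over 50% in size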
HepG2 tox – qHTS for Inhibitors of TGF-b: Cytotox Counterscreen; HepG2 CAGA-GFP viability, ATP luminescence, 18 h; hit rate 0.76% among 410,000; AID 588856, 2011; Potency, µM (highest dose often 46.1 µM), inactives show at the highest dose activity change, negative = cytotoxicity, usual class: cytotoxic
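CellTiter-Glo luminescence gave cytotoxicity after 18 hours at 37 degrees C. The cells were HepG2 CAGA-GFP in 1% FBS DMEM, stimulated with 500 pg/mL TGF-beta after compound addition. %Activity was normalised to no-cell wells (complete cell-killing) and DMSO (no toxicity), and curves were fitted and classified.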
* marks the source's active call; other numbers are inactive results; i = inactive; ? = inconclusive; . = not tested or not shown; [ ] = remark or other dose. In the library only some 6.1% were active in any assay of this set; here they are far more common. Calls come from the whole dose curve; as a rule, active = well fitted curve in the direction sought with a large enough effect; inconclusive = small, poorly fitted or top-dose-only effect, or another doubt; inactive = no such curve, though single readings can be large; an effect the other way counts as inactive or inconclusive. Potency is the fitted concentration of half-maximal effect.

SMILES | TGFb SMAD3 inh | RORg inh | ATXN2 expr inh | ATXN viability | Gal4-VP16 FLuc | HepG2 tox
Cn1cccc1-c1cc(C(=O)N/N=C/C=C/c2ccccc2)[nH]n1 | 11% | 5µM* | -24% | i | ? | -5%
C/C(CC(=O)Nc1ccc(Cl)cc1Cl)=N\NC(=O)c1ccncc1 | -4% | ? | . | i | 18µM* | -21%
CCN(CC)c1ccc(NC(=O)C2CCN(S(=O)(=O)c3c(C)noc3/C=C/c3ccccc3F)CC2)c(C)c1 | -11% | . | . | . | . | -15%
O=C1NC2(CCCCC2)N=C1c1ccc(Br)cc1 | 1% | 13µM* | -26% | i | ? | -2%
O=C1c2ccccc2C(=O)N1c1nc(-c2ccc(F)cc2)cs1 | 42% | . | . | . | . | 6%
Cc1cccc(NC(=S)NC(=O)/C=C/c2ccco2)c1 | -11% | 4.5µM* | 8% | i | ? | -10%
CC(NC(CCc1ccccc1)C(=O)O)C(=O)N1C(=O)N(C)CC1C(=O)O (stereo not given) | . | . | 12% | i | . | .
FC(F)Oc1ccc(-c2csc(NNC3=NCCCCC3)n2)cc1 | -22% | ? | ? | ? | 4% | -20%
Cc1ccc(C(=O)N/N=C/c2ccoc2)cc1C | -1% | 13µM* | 37% | i | ? | -3%
CCCOC(=O)c1ccc(Oc2c(-c3ccc(OC)cc3O)n[nH]c2C)cc1 | ? | 7.1µM* | ? | ? | ? | -94%
O=C1c2ccccc2C(=O)c2c1ccc1c(=O)n(C3CCCCC3)[nH]c21 | ? | 7.9µM* | ? | i | -30% | -5%
CCc1ccc(S(=O)(=O)Nc2cccc(-c3ccc(N4CCC(C)CC4)nn3)c2)s1 | -32% | . | 2% | ? | . | -19%
Cc1cc(SCC(=O)NCc2ccccc2Cl)nc(=O)[nH]1 | 2% | . | -4% | i | . | -8%
CC1=CC(C)(C)NC(=S)N1c1ccc(N(C)C)cc1 | 20% | . | -22% | ? | . | 4%
CCOc1ccc(CCNC(=O)c2cc3c(-c4ccccc4F)nn(C)c3s2)cc1OCC | 1% | . | ? | ? | . | -52%
COc1ccccc1CNC(=O)CCC(=O)N1Cc2ccccc2Oc2ncccc21 | -5% | . | 7% | i | . | -7%
CC1CC(=O)N(CC(=O)Nc2ccc(OC(F)(F)F)cc2)c2ccccc2S1 (stereo not given) | -17% | . | -11% | i | . | -32%
Cc1cc(N2CCCCC2)nc(NCc2ccccc2)n1 | ? | 20µM* | ? | ? | ? | -5%
Cc1ccc2nc(-c3ccc(NC(=O)CCN4C(=O)c5ccccc5C4=O)cc3)sc2c1 | -25% | 5µM* | 14% | i | 7.1µM* | -8%
N[C@@]1(C(=O)O)CS(=O)(=O)[C@H]2[C@H](C(=O)O)[C@H]21 | . | . | -13% | . | . | .
CCOCCCNC(=O)CN1C(=O)CCn2nc(-c3cccn3C)cc21 | 1% | . | 10% | i | . | -5%
CC(=O)N1CC[C@H]2CC(=O)CC[C@@]21C | . | 12%[96.6 µM] | . | . | -1%[96.6 µM] | .
NNC(=O)c1cc2ccccc2cc1O | 0% | ? | ? | i | ? | -23%
CC1(C)CC(=O)C/C(=N/Nc2nc3ccccc3s2)C1 | ? | 8.9µM* | ? | ? | 23% | -93%
O=C(NC(=S)NC1CCCC1)c1ccccc1Br | -26% | 4.5µM* | 22% | i | ? | -18%
SMILES | TGFb SMAD3 inh | RORg inh | ATXN2 expr inh | ATXN viability | Gal4-VP16 FLuc | HepG2 tox
COc1ccc(Nc2nc(N)nc(CCl)n2)cc1 | 0% | -42% | . | ? | ? | -49%
CCn1c(COc2ccccc2C)nnc1SCC(=O)N1CCN(c2ccccc2)CC1 | ? | 41% | 14µM* | ? | -13% | -20%
CC(Cl)C(=O)Nc1cc(C(F)(F)F)ccc1N1CCOCC1 (stereo not given) | -10% | 10% | . | i | 4% | 14%
C=CCNC(=S)NNc1nc2c(c(=O)[nH]1)C1(CCCCC1)Cc1ccccc1-2 | ? | 1µM* | 3% | i | 1.8µM* | -14%
Nc1nc(-c2ccccn2)nc(N)c1Cc1c(F)cccc1Cl | -26% | 2.8µM* | ? | i | 11µM* | -14%
C/C(CC(=O)Nc1ccc(C)c(Cl)c1)=N\NC(=O)c1ccncc1 | ? | ? | -18% | i | 22% | -28%
CCN(CC)CCOc1ccc2c(c1)C(=NO)c1cc(OCCN(CC)CC)ccc1-2 | 11µM* | -23% | 11µM* | 8.9µM* | -17% | -72%
Cc1nc(N2CCC(C)CC2)c2oc3ccccc3c2n1 | -24% | 13µM* | -27% | i | ? | -33%
Cc1ccc(-c2nc(N/N=C/c3cccnc3)c3ccccc3n2)cc1 | ? | ? | 71% | i | ? | 14µM*
Cc1cc(C)cc(OCC(=O)Nc2ccc(S(=O)(=O)Nc3onc(C)c3C)cc2)c1 | -13% | . | 10% | i | . | -11%
C[C@H](CO)N1C[C@H](C)[C@H](CN(C)Cc2ccc(-c3ccccc3)cc2)Oc2ccc(NS(=O)(=O)c3ccccc3)cc2CC1=O | ? | . | ? | ? | . | 11µM*
Cc1c(OC(C)C(=O)NCC(O)c2ccccc2)ccc2c3c(c(=O)oc12)CCCC3 (stereo not given) | -10% | -6% | -22% | i | -17% | 0.11µM*
C=CCOC(=O)N[C@@H](c1cccs1)C(C(C)=O)C(C)=O | . | 7% | . | . | -2% | .
Cc1ccc(/C=N/n2c(-c3cccs3)n[nH]c2=S)cc1 | 2% | 2µM* | -7% | i | ? | -2%
CCOc1ccc(Nc2nc3cc(Cl)c(Cl)cc3nc2-n2nc(C)cc2C)cc1 | 55% | . | 3% | i | . | 5%
C[C@H](CO)N1C[C@H](C)[C@@H](CN(C)Cc2ccc(Cl)c(Cl)c2)Oc2c(NC(=O)CCC(F)(F)F)cccc2C1=O | 13µM* | . | ? | ? | . | -92%
COc1cccc(NC(=O)Nc2ccc3c(c2)nc(C)n3C)c1 | -5% | 8.9µM* | -7%[11.3 µM] | i | 11µM* | -36%
COc1ccc(CNCCC(c2ccc3c(c2)OCO3)c2ccccc2OC)cc1 (stereo not given) | ? | . | ? | . | . | 10µM*
